Hit rate of the full screen: of about 52,000 compounds, about 4,300 (8.3%) were called active. The sample holds actives, similar compounds and a random draw of the others, so the mix is not that of the screen. No stated cut-off is given here; in the data, active means survival mostly below about 52% (no sharp cut-off); inactive means mostly above about 56%.

This experiment has as its system DeltatarO mutant. Description: growth inhibition of S. aureus wild type versus tarO mutant, primary screen, teichoic acid synthesis inhibitors, RN4220, OD600 (AID 463173). The note with it: OD600, 18 h, active compounds read low, screened at 18.75 µg/mL (by protocol).
Turning to `COc1ccc(CCNC(=O)Cn2c(=O)c3sccc3n(CC(=O)Nc3cccc(C(F)(F)F)c3)c2=O)cc1OC`, the survival is 82% (inactive).

In the case of `CCOc1ccccc1NC(=O)c1cn(C2CCCC2)c(=O)c2c1c1ccccc1n2C`, the survival was 122% (inactive).

Turning to `Cc1nc(-n2nc(C)c(CCC(C)C)c2C)sc1C(=O)Nc1cccc(Cl)c1`, the survival was 122% (inactive).

As for `Cc1cc(Nc2ccccc2C)n2nc(Cc3ccc(Cl)cc3)nc2n1`, the survival is 64% (inactive).

Take `CCOC(=O)c1cc(S(=O)(=O)Nc2ccccc2OCC)[nH]n1`: the survival was 72% (inactive).

As to `COc1ccccc1CNS(=O)(=O)c1ccc(-c2cc(C(F)(F)F)on2)s1`, the survival is 102% (inactive).

For `CCc1ccc(-c2nc(CN3CCC(C(=O)NCCc4ccc(C)cc4)CC3)c(C)o2)cc1`, the survival was 95% (inactive).

For `C=C(C)CSc1nc2sc3c(c2c(=O)n1-c1ccccc1)CC(C(C)C)OC3` (stereo not drawn), the survival was 76% (inactive).

Regarding `CCOC(=O)c1ccccc1NC(=O)CCc1c(C)nc2ncnn2c1C`, the survival was 87% (inactive).

As to `Cc1ccccc1C(=O)Nc1cccc(-c2nc3cccnc3s2)c1`, the survival was 81% (inactive).

As to `Cc1nn(CCC(=O)N2CCN(c3ccccc3)CC2)c(C)c1S(=O)(=O)N1CCCC1`, the survival was -5% (active).

Take `COC(=O)c1cc2oc3ccccc3c2n1Cc1ccc(C)cc1`: the survival is 93% (inactive).

`CCC(Cn1nnc2ccccc2c1=O)NC(=O)Nc1ccccc1Cl` (stereo not drawn): the survival was 85% (inactive).

`CCn1c(NCc2ccccc2)nc2ccccc21`: the survival is 95% (inactive).

On to `Cc1nc2ccn(Cc3ccccc3)c(=O)c2cc1C(=O)N1CCN(c2ccc(F)cc2)CC1`, for which the survival is 95% (inactive).

As to `COc1ccc(-c2cc(C(F)(F)F)n3nc(C(=O)Nc4cccc(C(F)(F)F)c4)c(Br)c3n2)cc1`, the survival was 73% (inactive).

For `CCN(CC)CCn1c(-c2ccccc2)csc1=Nc1ccccc1`, the survival is 42% (active).

With `CC1=NN(c2ccccc2)C(c2ccccc2)C1` (stereo not drawn), the survival was 101% (inactive).

Consider `Cc1ccccc1C(=O)NCCc1sc(-c2ccc(Cl)cc2)nc1C`, for which the survival was 100% (inactive).

For the compound `CC(C)C(=O)NCC(c1ccc2c(c1)OCO2)N1CCN(c2ccccc2F)CC1` (stereo not drawn), the survival is 74% (inactive).

For the compound `CC(C)(SC1CC(=O)N(c2ccccc2)C1=O)C(N)C(=O)O` (stereo not drawn), the survival is 98% (inactive).

For `CC1CCC(Nc2nnnn2-c2ccccc2)CC1` (stereo not drawn), the survival was 87% (inactive).

Regarding `CC1CN(C(=O)CCC(=O)Nc2cc(F)ccc2F)c2ccccc2S1` (stereo not drawn), the survival was 51% (inactive).

For the compound `Cc1cccc(N2CCN(C(=O)CCNS(=O)(=O)c3ccc4c(c3)CCN4C(=O)C3CC3)CC2)c1C`, the survival was 73% (inactive).

For `CC1C(=O)N2CCCc3cc(S(=O)(=O)N4CCC(C(N)=O)CC4)cc1c32` (stereo not drawn), the survival is 0% (active).

Turning to `Cc1ccc(-c2cc(C(=O)N(Cc3ccc(C(C)(C)C)cc3)Cc3ccco3)no2)cc1`, the survival was 113% (inactive).

Take `Cc1ccc(C)c(Cn2c(=O)n(-c3ccc(Cl)cc3)c(=O)c3c(C)c(C)sc32)c1`: the survival is 76% (inactive).

Regarding `Oc1c(C(c2ccccc2)N2CCN(Cc3ccccc3)CC2)sc2nc(-c3ccco3)nn12` (stereo not drawn), the survival was 37% (active).

(Values after PubChem BioAssay AID463173 (ICCB-Longwood Screening Facility, Harvard Medical School, 2010).)
